Measurements as given in PubChem BioAssay AID1159580 (chemical genetic matrix, 2015).
The campaign covered roughly 5,500 compounds. About 2,000 (36%) were called active. Inconclusive results (about 18%) are left out. Rule as the data show it: active = normalized growth mostly below about 0.91 (no sharp cut-off); inconclusive = no clear call, values can overlap the other calls; inactive = mostly above about 0.92. The list shows a part of the results.

Test: chemical genetic growth profiling, strain panel (AID 1159580);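 also: tested at 20 µM; growth read once vehicle control cultures reached saturation at 30 °C; 1 = growth at the plate median or of vehicle wells; lower values mean less growth of the strain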
Conditions: growth OD

Measured: normalized growth

CC(C)(C)NC[C@@H](O)COc1nsnc1N1CCOCC1
inactive: S. cerevisiae deletion strains, locus YJR075W, strain HOC1, active compounds read low 0.995 | S. cerevisiae deletion strains, locus YKL009W, strain mrt4, active compounds read low 1.03 | S. cerevisiae deletion strains, locus YKL068W, active compounds read low 0.989 | S. cerevisiae deletion strains, locus YKL085W, strain MDH1 (second series), active compounds read low 0.983 | S. cerevisiae deletion strains, locus YKL085W, strain MDH1, active compounds read low 0.983 | S. cerevisiae deletion strains, locus YKL160W, strain elf1, active compounds read low 1.01 | S. cerevisiae deletion strains, locus YKR001C, strain vps1, active compounds read low 0.952 | S. cerevisiae deletion strains, locus YKR026C, strain gcn3, active compounds read low 1.02 | S. cerevisiae deletion strains, locus YKR091W, strain srl3, active compounds read low 1.01 | S. cerevisiae deletion strains, locus YLL001W, strain dnm1, active compounds read low 1 | S. cerevisiae deletion strains, locus YLL026W, active compounds read low 1.01 | S. cerevisiae deletion strains, locus YLL041C, strain sdh2, active compounds read low 1.03 | S. cerevisiae deletion strains, locus YLR027C, strain aat2, active compounds read low 1.01 | S. cerevisiae deletion strains, locus YLR039C, strain RIC1, active compounds read low 1.01 | S. cerevisiae deletion strains, locus YLR058C, strain SHM2, active compounds read low 1 | S. cerevisiae deletion strains, locus YLR102C, strain apc9, active compounds read low 0.976 | S. cerevisiae deletion strains, locus YLR113W, strain HOG1, active compounds read low 0.975 | S. cerevisiae deletion strains, locus YLR221C, strain rsa3, active compounds read low 0.995 | S. cerevisiae deletion strains, locus YLR258W, strain gsy2, active compounds read low 1.01 | S. cerevisiae deletion strains, locus YLR262C, strain YPT6 (second series), active compounds read low 1.03 | S. cerevisiae deletion strains, locus YLR262C, strain YPT6, active compounds read low 1.02 | S. cerevisiae deletion strains, locus YLR268W, strain sec22, active compounds read low 0.961 | S. cerevisiae deletion strains, locus YLR320W, strain mms22, active compounds read low 0.997 | S. cerevisiae deletion strains, locus YLR330W, strain CHS5, active compounds read low 0.989 | S. cerevisiae deletion strains, locus YLR342W, strain FKS1 (second series), active compounds read low 0.992 | S. cerevisiae deletion strains, locus YLR342W, strain FKS1, active compounds read low 1 | S. cerevisiae deletion strains, locus YLR357W, strain rsc2, active compounds read low 0.998 | S. cerevisiae deletion strains, locus YLR370C, strain arc18, active compounds read low 1.02 | S. cerevisiae deletion strains, locus YLR371W, strain rom2, active compounds read low 0.977 | S. cerevisiae deletion strains, locus YLR384C, strain iki3, active compounds read low 1.01 | S. cerevisiae deletion strains, locus YLR418C, strain cdc73, active compounds read low 1.03 | S. cerevisiae deletion strains, locus YML016C, strain PPZ1, active compounds read low 0.988 | S. cerevisiae deletion strains, locus YML032C, strain rad52, active compounds read low 1.01 | S. cerevisiae deletion strains, locus YML120C, strain ndi1, active compounds read low 1.02 | S. cerevisiae deletion strains, locus YML124C, strain tub3, active compounds read low 0.988 | S. cerevisiae deletion strains, locus YMR058W, strain fet3, active compounds read low 1 | S. cerevisiae deletion strains, locus YMR078C, strain ctf18, active compounds read low 0.972 | S. cerevisiae deletion strains, locus YMR125W, strain sto1, active compounds read low 1.02 | S. cerevisiae deletion strains, locus YMR129W, active compounds read low 1.02 | S. cerevisiae deletion strains, locus YMR205C, strain PFK2, active compounds read low 1.02 | S. cerevisiae deletion strains, locus YMR223W, strain ubp8, active compounds read low 1.02 | S. cerevisiae deletion strains, locus YMR231W, strain pep5, active compounds read low 1.01 | S. cerevisiae deletion strains, locus YMR263W, strain SAP30, active compounds read low 0.997 | S. cerevisiae deletion strains, locus YMR307W, strain GAS1, active compounds read low 0.921 | S. cerevisiae deletion strains, locus YNL067W, strain RPL9B, active compounds read low 0.999 | S. cerevisiae deletion strains, locus YNL071W, strain lat1, active compounds read low 1.01 | S. cerevisiae deletion strains, locus YNL153C, strain GIM3, active compounds read low 0.988 | S. cerevisiae deletion strains, locus YNL183C, strain NPR1, active compounds read low 0.934 | S. cerevisiae deletion strains, locus YNL209W, strain ssb2, active compounds read low 1.02 | S. cerevisiae deletion strains, locus YNL233W, strain BNI4, active compounds read low 0.973 | S. cerevisiae deletion strains, locus YNL248C, strain rpa49, active compounds read low 1.02 | S. cerevisiae deletion strains, locus YNL250W, strain rad50, active compounds read low 0.969 | S. cerevisiae deletion strains, locus YNL271C, strain bni1, active compounds read low 0.985 | S. cerevisiae deletion strains, locus YNL298W, strain CLA4, active compounds read low 0.993 | S. cerevisiae deletion strains, locus YNL307C, strain MCK1, active compounds read low 0.974 | S. cerevisiae deletion strains, locus YNL322C, strain KRE1 (second series), active compounds read low 1 | S. cerevisiae deletion strains, locus YNL322C, strain KRE1, active compounds read low 0.993 | S. cerevisiae deletion strains, locus YNR049C, strain mso1, active compounds read low 1.01 | S. cerevisiae deletion strains, locus YNR052C, strain pop2, active compounds read low 0.994 | S. cerevisiae deletion strains, locus YOL006C, strain TOP1, active compounds read low 0.993 | S. cerevisiae deletion strains, locus YOL012C, strain htz1 0.711 | S. cerevisiae deletion strains, locus YOL147C, strain pex11, active compounds read low 0.993 | S. cerevisiae deletion strains, locus YOR001W, strain rrp6, active compounds read low 1.02 | S. cerevisiae deletion strains, locus YOR061W, strain CKA2, active compounds read low 1 | S. cerevisiae deletion strains, locus YOR069W, strain VPS5, active compounds read low 0.99 | S. cerevisiae deletion strains, locus YOR070C, strain gyp1, active compounds read low 1.01 | S. cerevisiae deletion strains, locus YOR080W, strain dia2, active compounds read low 1.02 | S. cerevisiae deletion strains, locus YOR083W, strain WHI5, active compounds read low 0.981 | S. cerevisiae deletion strains, locus YOR106W, strain vam3, active compounds read low 1.03 | S. cerevisiae deletion strains, locus YOR136W, strain idh2, active compounds read low 0.988 | S. cerevisiae deletion strains, locus YOR144C, strain elg1, active compounds read low 0.982 | S. cerevisiae deletion strains, locus YOR184W, strain ser1, active compounds read low 0.989 | S. cerevisiae deletion strains, locus YOR231W, strain MKK1, active compounds read low 0.988 | S. cerevisiae deletion strains, locus YOR265W, strain rbl2, active compounds read low 1.02 | S. cerevisiae deletion strains, locus YOR270C, strain vph1, active compounds read low 1.04 | S. cerevisiae deletion strains, locus YOR290C, strain snf2, active compounds read low 1.01 | S. cerevisiae deletion strains, locus YOR316C, strain cot1, active compounds read low 0.978 | S. cerevisiae deletion strains, locus YPL051W, strain arl3, active compounds read low 1.01 | S. cerevisiae deletion strains, locus YPL078C, strain atp4, active compounds read low 1.01 | S. cerevisiae deletion strains, locus YPL106C, strain sse1, active compounds read low 0.994 | S. cerevisiae deletion strains, locus YPL240C, strain hsp82, active compounds read low 1.02 | S. cerevisiae deletion strains, locus YPL241C, strain CIN2, active compounds read low 0.992 | S. cerevisiae deletion strains, locus YPL256C, strain CLN2, active compounds read low 0.984 | S. cerevisiae deletion strains, locus YPR119W, strain clb2, active compounds read low 0.983 | S. cerevisiae deletion strains, locus YPR141C, strain kar3, active compounds read low 0.973 | S. cerevisiae deletion strains, locus YPR163C, strain tif3, active compounds read low 0.982 | S. cerevisiae deletion strains, locus YPR167C, strain met16, active compounds read low 0.989 | S. cerevisiae deletion strains, strain wtn01, active compounds read low 0.943 | S. cerevisiae strains, strain wild type, active compounds read low 0.994
